Some test systems named below: SK-MEL-2 melanoma; EKVX NSCLC; SN12C renal; UO-31 renal; TK-10 renal; ACHN renal; CAKI-1 renal; A498 renal; CCRF-CEM leukemia; MOLT-4 leukemia; SR leukemia; RPMI-8226 leukemia; OVCAR-5 ovarian; OVCAR-4 ovarian; SK-OV-3 ovarian; IGROV1 ovarian; OVCAR-3 ovarian; HS 578T breast; NCI/ADR-RES ovarian; OVCAR-8 ovarian.
What all share (assay): NCI-60 one-dose screen, 48 h (100 = growth as untreated, 0 = no growth, -100 = all killed)
What all share (conditions): 10 µM unless noted

For 8 molecules, growth results are on record in PubChem BioAssay (NCI).

The structures appear in SMILES notation. Compounds without any hit were thinned out: in the full panel of roughly 83,000, 20% have a hit.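 Cell lines were cultured in 96-well plates, exposed to a single compound concentration, and assessed for percent growth 48 hours later.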 Unmarked numbers belong to inactive results. Active and inactive are the calls of the source. The calls were made as follows: active = growth percent below 10; inactive = the rest.

In the case of `Cc1nn(-c2ccc(F)cc2)c2ncnc(Nc3ccc(NC(=O)Nc4ccc(Cl)c(C(F)(F)F)c4)cc3)c12`, the growth with SK-MEL-2 melanoma is -7.22% (active); with EKVX NSCLC, 43.9%; with SN12C renal, 27.2%; in the experiment with UO-31 renal it was 40.1%; in the experiment on TK-10 renal, 26.5%; in the experiment with ACHN renal, 3.49% (active). The growth in the experiment on CAKI-1 renal was 12.4%; with A498 renal, 37.9%; in the experiment on CCRF-CEM leukemia, 28.9%; in the experiment on MOLT-4 leukemia, 26.4%; with SR leukemia, 46.1%; in the experiment on RPMI-8226 leukemia, 19.3%. For the same molecule, the growth is 70.8% in the experiment on OVCAR-5 ovarian; 23.8% in the experiment on OVCAR-4 ovarian; 65.7% in the experiment on SK-OV-3 ovarian; 31% in the experiment with IGROV1 ovarian; -4.21% (active) with OVCAR-3 ovarian; 31.3% with HS 578T breast. For the same molecule, the growth in the experiment on NCI/ADR-RES ovarian is 38.2%.
On to `C=CC(=O)Nc1cccc(-c2nc(SC)nc(Nc3cccc(OC)c3)c2C#N)c1`, for which the growth in the experiment with SK-MEL-2 melanoma is 71.2%; with EKVX NSCLC it was 72%; in the experiment with SN12C renal, 44.6%; in the experiment on UO-31 renal it was 42.3%; with TK-10 renal it was 78.9%; in the experiment with ACHN renal, 45.7%. Moreover, the growth is 44.9% in the experiment on CAKI-1 renal; 9.73% (active) with A498 renal; 57.5% in the experiment on CCRF-CEM leukemia; 39.5% with MOLT-4 leukemia; 40% with RPMI-8226 leukemia; 42% with OVCAR-8 ovarian. Besides, the growth in the experiment with OVCAR-5 ovarian was 103%; with OVCAR-4 ovarian, 62.5%; with SK-OV-3 ovarian it was 73.5%; in the experiment with IGROV1 ovarian, 65.9%; with OVCAR-3 ovarian it was 52.1%; in the experiment on HS 578T breast, 49.3%. Moreover, the growth in the experiment with NCI/ADR-RES ovarian was 49.2%.
Take `COc1cc2c(cc1-c1c(C)noc1C)ncc1nc(C3CCOCC3)n([C@@H](C)COC(F)F)c12`: the growth was 76.4% with SK-MEL-2 melanoma; 55.8% in the experiment with EKVX NSCLC; 66.5% in the experiment with SN12C renal; -38.3% (active) with UO-31 renal; 26.6% with TK-10 renal; 36.9% with ACHN renal. For the same molecule, the growth in the experiment on CAKI-1 renal was -11.1% (active); in the experiment on A498 renal it was -6.79% (active); in the experiment on CCRF-CEM leukemia, 55.6%; with MOLT-4 leukemia, 48%; with SR leukemia it was 28.5%; with RPMI-8226 leukemia, 18.4%. The growth in the experiment on OVCAR-5 ovarian is 65.2%; in the experiment with OVCAR-4 ovarian, 46.4%; in the experiment on SK-OV-3 ovarian, 2.74% (active); in the experiment on OVCAR-3 ovarian, 42.3%; in the experiment on HS 578T breast it was 8.31% (active); in the experiment with NCI/ADR-RES ovarian it was 50.6%.
As for `CC1SC(c2ccc(N(C)C)cc2)N(NC(=O)C(O)(c2ccccc2)c2ccccc2)C1=O` (centres undefined), the growth in the experiment with SK-MEL-2 melanoma was 104%; in the experiment with EKVX NSCLC, 93.5%; with SN12C renal it was 110%; in the experiment with UO-31 renal, 47.7%; in the experiment on TK-10 renal, 89.4%; with ACHN renal, 94%. Moreover, the growth was 91.2% in the experiment with CAKI-1 renal; 101% in the experiment on A498 renal; 65.1% in the experiment on CCRF-CEM leukemia; 72% in the experiment with MOLT-4 leukemia; 90% with SR leukemia; 60.1% with RPMI-8226 leukemia. Moreover, the growth with OVCAR-5 ovarian is 104%; in the experiment on OVCAR-4 ovarian, 95.7%; in the experiment on SK-OV-3 ovarian, 97.6%; in the experiment with IGROV1 ovarian, 80.5%; with OVCAR-3 ovarian, 95%; with HS 578T breast, 103%. Besides, in the experiment on NCI/ADR-RES ovarian, the growth is 95%.
On to `Cc1nc2c3c(-c4ccccc4)c(-c4ccccc4)oc3ncn2n1`, for which the growth is 101% in the experiment with SK-MEL-2 melanoma; 88.9% in the experiment on EKVX NSCLC; 96.5% in the experiment on SN12C renal; 83.9% with UO-31 renal; 108% with TK-10 renal; 94.6% in the experiment on ACHN renal. Further, the growth with CAKI-1 renal was 88.6%; with A498 renal, 67.9%; in the experiment with CCRF-CEM leukemia, 96.7%; in the experiment on MOLT-4 leukemia it was 89.9%; with RPMI-8226 leukemia it was 92.7%; in the experiment with OVCAR-8 ovarian it was 97.3%. In addition, the growth in the experiment on OVCAR-5 ovarian was 95.4%; in the experiment on OVCAR-4 ovarian, 83%; with SK-OV-3 ovarian it was 93%; in the experiment with IGROV1 ovarian, 94.7%; in the experiment with OVCAR-3 ovarian, 111%; in the experiment with HS 578T breast, 95.8%.
For the molecule `O=C1c2cc3c(cc2-c2c1c1ccc(F)cc1c(=O)n2C[C@H](O)[C@H](O)[C@H](O)CO)OCO3`, the growth in the experiment on SK-MEL-2 melanoma is -33.4% (active); in the experiment on EKVX NSCLC it was 5.59% (active); with SN12C renal, -18% (active); in the experiment with UO-31 renal, -55.2% (active); with TK-10 renal, -25.7% (active); in the experiment with ACHN renal it was -53.8% (active). Also, the growth with CAKI-1 renal is -20.6% (active); with A498 renal, -85.7% (active); in the experiment on CCRF-CEM leukemia, 2.16% (active); with MOLT-4 leukemia, -12.3% (active); with SR leukemia it was -8.53% (active); in the experiment with RPMI-8226 leukemia, -12.9% (active). Further, the growth was -20.6% (active) in the experiment on OVCAR-5 ovarian; 5.07% (active) in the experiment on OVCAR-4 ovarian; -30.3% (active) in the experiment with SK-OV-3 ovarian; 7.16% (active) with IGROV1 ovarian; -17% (active) in the experiment on OVCAR-3 ovarian; -8.24% (active) in the experiment with HS 578T breast. Also, the growth with NCI/ADR-RES ovarian is -23.8% (active).
For the molecule `N#C/C(=C\c1ccc(-c2cc(C(F)(F)F)ccc2Cl)o1)c1nc(-c2ccco2)cs1`, the growth was 103% with SK-MEL-2 melanoma; 91.6% in the experiment on EKVX NSCLC; 99% in the experiment on SN12C renal; 87.9% in the experiment on UO-31 renal; 121% in the experiment with TK-10 renal; 105% in the experiment on ACHN renal. The growth in the experiment on CAKI-1 renal is 86.2%; in the experiment on A498 renal, 105%; in the experiment with CCRF-CEM leukemia, 103%; in the experiment with MOLT-4 leukemia it was 101%; in the experiment with RPMI-8226 leukemia, 101%; in the experiment with OVCAR-8 ovarian, 103%. Further, the growth is 98.9% in the experiment with OVCAR-5 ovarian; 85.1% in the experiment on OVCAR-4 ovarian; 100% in the experiment on SK-OV-3 ovarian; 104% in the experiment with IGROV1 ovarian; 113% in the experiment on OVCAR-3 ovarian; 103% with HS 578T breast.
On to `CCCSc1ccc2nc(NC(=O)OC)[nH]c2c1`, for which the growth with SK-MEL-2 melanoma is 7.33% (active); with EKVX NSCLC, 58.2%; with SN12C renal it was 41.5%; in the experiment on UO-31 renal it was 45.5%; in the experiment with TK-10 renal, 39.7%; in the experiment on ACHN renal, 48.6%. Moreover, the growth with CAKI-1 renal is 55%; in the experiment with A498 renal it was -5.4% (active); in the experiment on CCRF-CEM leukemia it was 10.6%; in the experiment on MOLT-4 leukemia, 23.6%; in the experiment with RPMI-8226 leukemia, 14.4%; in the experiment on OVCAR-8 ovarian, 17.1%. Besides, the growth was 34.2% with OVCAR-5 ovarian; 48.9% with OVCAR-4 ovarian; 6.85% (active) with SK-OV-3 ovarian; 45.3% in the experiment with IGROV1 ovarian; -32.1% (active) in the experiment on OVCAR-3 ovarian; 21.2% in the experiment with HS 578T breast. Moreover, the growth in the experiment on NCI/ADR-RES ovarian was -8.18% (active).
